Laboratory results taken from ChEMBL document CHEMBL3988442, “University of Dundee, Small-Polar-MMV Screening Library” (2021).
About 13,000 (27%) of roughly 48,000 compounds showed an effect of 50% or more. This is one part of the list.

The molecules below were run on Wolbachia pipientis (assay: Anti-Wolbachia Cell-Based Screen). Conditions: 5 µM.
Assay type: functional
Parameters: scale not given: in the data most compounds retested in dose-response had high values

Going from `Cn1cccc1CN1CCC2(CCCN(C(=O)c3cccnc3)C2)CC1.O=C(O)C(F)(F)F.O=C(O)C(F)(F)F` to `Cn1cccc1C(=O)N1CCC2(CCN(C(=O)c3cccnc3)C2)CC1.O=C(O)C(F)(F)F`, the “Percent Effect” value rises from 3.692% to 51.82%.

First: Cn1cccc1C(=O)N1CC2(CCN(C(=O)c3cccnc3)C2)C1.O=C(O)C(F)(F)F
Second: O=C(Nc1ccccc1)C1CN(Cc2ccco2)CC12CCOCC2.O=C(O)C(F)(F)F (centres undefined)
The “Percent Effect” value of the first is higher: 98.8% for the first, -4.746% for the second.

Going from `CN1CCN(C(=O)NCCc2ccc(F)cc2)[C@H]2CS(=O)(=O)C[C@H]21` to `CC1(C(=O)NCCc2ccc(F)cc2)CCOCC1`, the “Percent Effect” value rises from 8.781% to 104.4%.

Going from `CC1(C(=O)NCc2cccc(C(F)(F)F)c2)CCOCC1` to `CC1(C(=O)NCc2cc(F)cc(F)c2)CCOCC1`, the “Percent Effect” value falls from 102.7% to 100.6%.

First: FC(F)(F)c1cccc(C2(CNCc3cc[nH]c3)CCOCC2)c1
Second: FC(F)(F)c1cccc(C2(CNCc3ccncc3)CCOCC2)c1
The “Percent Effect” value of the first is higher: 2.692% for the first, -7.872% for the second.

Compared with `CC(CNC(=O)NCc1ccsc1)CC1(C)OCCO1` (centres undefined), `CC1(CCNC(=O)NCc2ccsc2)OCCO1` is higher in “Percent Effect” value: -12.21% for the first, -10.92% for the second.

Going from `CC1(C(=O)Nc2ccc(F)c(-n3cccc3)c2)CCOCC1` to `CCN(CC)c1ccc(CNC(=O)C2(C)CCOCC2)cc1F`, the “Percent Effect” value rises from -9.431% to 25.87%.

First: CN(C)C1(CNC(=O)Cc2ccc(F)cc2)CCOCC1
Second: CC1(C(=O)NCc2ccsc2)CCOCC1
The “Percent Effect” value of the first is lower: -8.041% for the first, 107.3% for the second.

Compared with `Cc1nc(-c2ccccc2)c(C(=O)N2CCC3(CC(=O)NC3=O)C2)s1` (centres undefined), `Cc1noc(C)c1CN1CC2(CCN(C(=O)c3ccoc3C)C2)CC1=O` (centres undefined) is lower in “Percent Effect” value: -0.3979% for the first, -6.391% for the second.

Going from `CCC(C)N(Cc1cc(C)n[nH]1)Cc1ccccc1Cl` (centres undefined) to `CCC(C)CN(C)C(=O)NCc1ccccc1-n1cccn1` (centres undefined), the “Percent Effect” value falls from 4.348% to -6.014%.

Compared with `Cc1cc(CN2CCCC2)cc(Oc2ccc3c(c2)CC(CN)O3)c1` (centres undefined), `COCc1nccc(C2CCCN(Cc3ccc(SC)cc3)C2)n1` (centres undefined) is lower in “Percent Effect” value: 4.792% for the first, -16.87% for the second.

Compared with `CC(C)c1noc(CN(C)C(=O)c2ncn[nH]2)n1`, `CC(C)c1noc(CCC(=O)N(CC2CCOC2)C2CC2)n1` (centres undefined) is higher in “Percent Effect” value: 4.654% for the first, 6.067% for the second.

First: CC(=O)NCCNC(=O)c1sc(-c2ccc(C)cc2C)nc1C
Second: Cc1ccc(NC(C)C(=O)N(C)Cc2cccc(F)c2)cc1C(N)=O (centres undefined)
The “Percent Effect” value of the first is higher: -3.584% for the first, -12.41% for the second.

Compared with `N#Cc1cn[nH]c1NCc1cc(Cl)cc(Cl)c1O`, `N#Cc1cn[nH]c1NCc1cc(I)cc(I)c1O` is higher in “Percent Effect” value: 77.61% for the first, 96% for the second.

Going from `N#Cc1cn[nH]c1NCc1cc(Br)ccc1O` to `O=C(c1cncc(Br)c1)N1CCCc2c(F)cc(F)cc21`, the “Percent Effect” value falls from 83.36% to -4.9%.

First: COc1ccc(/C=C/CN2CCN(c3ncccc3C(N)=O)CC2)cc1
Second: CN1CCN(c2ccc(NCc3ccc([S+](C)[O-])cc3)cn2)CC1 (centres undefined)
The “Percent Effect” value of the first is higher: -5.557% for the first, -11.28% for the second.

First: CCC(=O)N1CCC1c1cc(NC2CCCC2)nc(C)n1 (centres undefined)
Second: Cc1nc(NC2CCCC2)cc(C2CCN2C(=O)c2cnn(C)c2)n1 (centres undefined)
The “Percent Effect” value of the first is higher: 124.3% for the first, 99.12% for the second.

Compared with `Cc1nc(NC2CCCC2)cc(C2CCN2C(=O)c2ccccn2)n1` (centres undefined), `Cc1nc(NC2CCCC2)cc(C2CCN2C(=O)c2ccccc2)n1` (centres undefined) is lower in “Percent Effect” value: 140.6% for the first, 4.339% for the second.

Going from `CCc1cc(NC2CCN(CC(N)=O)CC2)nc(N2CCCCC2)n1` to `CC(OCC1CC1)C(=O)N1CCCN(c2nc3ccccc3[nH]2)CC1` (centres undefined), the “Percent Effect” value falls from 3.351% to 2.156%.

First: Cc1cccc(N2CC[C@H]3[C@H]2CCN3C(=O)c2cnn(C)c2)n1
Second: Cc1nc(NC2CCCC2)cc(C2CCN2C(=O)c2cccnc2)n1 (centres undefined)
The “Percent Effect” value of the first is higher: 8.202% for the first, -5.726% for the second.

Going from `O=C1NCCc2c1sc1ccc(C(=O)N3CC[C@H](CO)[C@H](O)C3)cc21` to `O=C(O)C(F)(F)F.O=C(c1ccncc1F)N1CC[C@@H]2OC(COCC3CC3)CC[C@@H]21` (some centres undefined), the “Percent Effect” value rises from 1.887% to 97.57%.

First: CCCS(=O)(=O)N1CCC2(CCC(=O)N(CCc3cccnc3)C2)CC1
Second: O=S(=O)(Cc1c(F)cccc1Cl)NCCCN1CCCCCC1
The “Percent Effect” value of the first is lower: -2.035% for the first, 1.36% for the second.

Going from `CCCC(=O)NC(C)(C)Cc1ccccc1OC` to `CCn1cc(S(=O)(=O)NC(=O)CCc2c[nH]c3ccccc23)cn1`, the “Percent Effect” value falls from 8.655% to 5.036%.

First: Cc1ccsc1C(=O)N1CC[C@H]2CO[C@H](CN(C)C)[C@H]2C1.O=C(O)C(F)(F)F
Second: CC(C)COC[C@@H]1CC[C@H]2[C@H](CCN2C(=O)c2ccncc2F)O1.O=C(O)C(F)(F)F
The “Percent Effect” value of the first is lower: 3.155% for the first, 105.1% for the second.

Compared with `CCC(C)CS(=O)(=O)NC(=O)C1CC1` (centres undefined), `O=C(CS(=O)(=O)Cc1nnnn1C1CC1)NCC1CC1` is higher in “Percent Effect” value: -14.71% for the first, -6.472% for the second.

Going from `O=C(CS(=O)(=O)Cc1nnnn1C1CC1)NCCc1ccccc1` to `O=S(=O)(CCCc1ccccc1)Cc1nnnn1C1CC1`, the “Percent Effect” value rises from -17.89% to -8.499%.

Going from `CN(Cc1nnnn1C1CC1)c1cccc2ccccc12` to `O=S(=O)(Cc1ccccc1F)Cc1nnnn1C1CC1`, the “Percent Effect” value rises from -12.9% to 106.9%.

Going from `O=S(=O)(Cc1c(F)cccc1Cl)Cc1nnnn1C1CC1` to `[O-][S+](Cc1c(F)cccc1Cl)Cc1nnnn1C1CC1` (centres undefined), the “Percent Effect” value rises from 95.69% to 117.1%.

Compared with `c1ccc(C2CCCN2Cc2nnnn2C2CC2)cc1` (centres undefined), `Nc1nccc(C2CCCN(CC3CC3)C2)n1` (centres undefined) is higher in “Percent Effect” value: -9.931% for the first, 142.8% for the second.

Compared with `Cc1cnccc1CN(C)C1CCN(c2ncnc3[nH]cnc23)CC1`, `Fc1cnc(N2CC[C@@H]3O[C@@H](COCc4cccnc4)CC[C@@H]32)nc1.O=C(O)C(F)(F)F` is lower in “Percent Effect” value: -3.937% for the first, -5.936% for the second.

First: CN(C)C(=O)CCC[S+]([O-])Cc1cc(Cl)ccc1Cl (centres undefined)
Second: CCn1nccc1CN(C)C(=O)Cn1nc(C)cc1C
The “Percent Effect” value of the first is lower: 0.1259% for the first, 69.47% for the second.

Going from `Cc1noc(C)c1CN1CCc2nn(C(C)C)c(=O)cc2C1` to `CC(C)n1nnc2c(sc3nc(N4CCOCC4)c4c(c32)CCC4)c1=O`, the “Percent Effect” value rises from -7.391% to 121.1%.

Compared with `CC(=O)Nc1ncc(S(=O)(=O)N2CCN(C3CCCCC3)CC2)s1`, `Cc1ccc2[nH]c([C@H]3CCN(CC4CCCCC4)C3)nc2c1` is higher in “Percent Effect” value: -4.636% for the first, 2.151% for the second.

First: Cc1ccccc1S(=O)(=O)Cc1nsc(N(C)C)n1
Second: Cc1ccc(S(=O)(=O)Cc2noc([C@@H]3C[C@@H](O)CN3)n2)cc1
The “Percent Effect” value of the first is lower: -10.46% for the first, 5.528% for the second.

Compared with `COc1ccc2c(c1)CCCN2C(=O)NCCc1cnn(C)c1`, `COc1ccc(C(=O)Nc2cnn(CC(=O)NC3CCCC3)c2)c(O)c1` is higher in “Percent Effect” value: -4.065% for the first, -2.411% for the second.

Going from `Cc1cc(C)n(CC(C)CNC(=O)N(C)Cc2ccco2)n1` (centres undefined) to `Cc1cc(C)n(CC2CCCCN2CC(=O)N(C)Cc2ccco2)n1` (centres undefined), the “Percent Effect” value falls from 23.18% to -0.03535%.

First: Cc1ccc(CN(C)C(=O)Cn2nc(-c3ccc(F)cc3)oc2=O)cc1
Second: CCc1nc(CC)n(CC(=O)N(C)Cc2ccc(F)cc2)n1
The “Percent Effect” value of the first is lower: -26.69% for the first, -4.811% for the second.

Going from `CCn1nccc1CN(C)C(=O)Cn1nc(C)c(C)c1C` to `CCn1c(CN(C)C(=O)c2ccc(N(C)C)nc2)nc2ccccc21`, the “Percent Effect” value falls from 98.15% to -11.95%.

First: O=C(CNC(=O)C1CCCC1)NCC(O)c1ccc2ccccc2c1 (centres undefined)
Second: O=C(NCc1ccccn1)NCC(c1ccco1)N1CCCC1 (centres undefined)
The “Percent Effect” value of the first is lower: -9.214% for the first, 11.6% for the second.

Compared with `CCCn1nnnc1CN(c1ccc(N2CCOCC2)cc1)C(C)C`, `CCCn1nnc2c(sc3nc(N4CCOCC4)c4c(c32)CCC4)c1=O` is higher in “Percent Effect” value: -9.048% for the first, 106.2% for the second.

First: Cn1nnc2c(sc3nc(N4CCOCC4)c4c(c32)CCC4)c1=O
Second: CCc1nc2c(c(N3CCOCC3)n1)CCN(C(=O)N1CCCC1)CC2
The “Percent Effect” value of the first is higher: 117% for the first, -8.543% for the second.

Going from `CN(C)C(=O)Cc1ccccc1NCc1cccc2cccnc12` to `COc1ccc(CNC[C@H]2COCc3nc4cccnc4n32)cn1`, the “Percent Effect” value rises from -12.16% to 2.273%.

Compared with `CC(C#N)CNS(=O)(=O)c1ccc(Br)c(F)c1` (centres undefined), `N#Cc1ccc(SCCOCCO)c(F)c1` is lower in “Percent Effect” value: 3.318% for the first, -11.88% for the second.

First: NC(=O)NC(=O)CCN(Cc1ccccc1)CC1CCOCC1
Second: O=C(CCn1cccn1)NCC(c1cccs1)N1CCCC1 (centres undefined)
The “Percent Effect” value of the first is higher: -17.87% for the first, -57.56% for the second.

First: Cc1cnn(CC(C)NCC(=O)Nc2ccc(Cl)cn2)c1 (centres undefined)
Second: O=C(Cn1cccn1)NCC(c1cccs1)N1CCCC1 (centres undefined)
The “Percent Effect” value of the first is lower: -4.944% for the first, -1.128% for the second.

First: Fc1cnc(N2CC[C@@H]3O[C@@H](COCc4ccccn4)CC[C@@H]32)nc1.O=C(O)C(F)(F)F.O=C(O)C(F)(F)F
Second: CC(C)COC[C@H]1CC[C@H]2[C@H](CCN2C(=O)c2ccncc2F)O1.O=C(O)C(F)(F)F
The “Percent Effect” value of the first is lower: -20.87% for the first, 108.1% for the second.

Compared with `CN(Cc1ccc(Cl)s1)C(=O)c1cccc(OCC(N)=O)c1`, `Cc1ccc2c(c1)OCCN2C(=O)c1ccc(=O)n(C)c1` is higher in “Percent Effect” value: -4.963% for the first, 10.97% for the second.

Compared with `Nc1nccc(C2CCN(CC3CC3)C2)n1` (centres undefined), `Nc1nccc(C2CCN(CCO)C2)n1` (centres undefined) is lower in “Percent Effect” value: 123.6% for the first, 113.7% for the second.

First: N#Cc1ccc(CN2CCC(c3ccnn3CCO)CC2)cc1
Second: Cc1noc(CN2CCC(c3ccnn3CCO)CC2)n1
The “Percent Effect” value of the first is lower: -5.885% for the first, -5.622% for the second.

Going from `COc1ccc(-c2nnc([C@H]3CCN(CC4CC4)C3)o2)cc1` to `COCc1nccc(C2CCCN(Cc3ccc(C#N)cc3)C2)n1` (centres undefined), the “Percent Effect” value falls from 1.558% to -15.32%.

First: COc1ccc(CC2CCCN2CCCC#N)cc1 (centres undefined)
Second: O=C(NCCCn1ccnc1)N1CCCC1c1cccs1 (centres undefined)
The “Percent Effect” value of the first is lower: 3.146% for the first, 8.272% for the second.

Compared with `O=C(NCCn1ccnc1)NCC(c1ccco1)N1CCCC1` (centres undefined), `O=C(NCCn1ccnc1)NCC(c1ccco1)N1CCCCC1` (centres undefined) is lower in “Percent Effect” value: 107.9% for the first, -2.241% for the second.

Going from `O=C(NCCCn1ccnc1)NCC(c1ccco1)N1CCCCC1` (centres undefined) to `O=C(NCCCn1ccnc1)NCC(c1ccco1)N1CCCC1` (centres undefined), the “Percent Effect” value falls from 152.2% to 97.42%.

First: O=C(NCc1ccccn1)NCC(c1ccco1)N1CCCCC1 (centres undefined)
Second: O=C(NCc1cc[nH]n1)NCC(c1ccco1)N1CCCC1 (centres undefined)
The “Percent Effect” value of the first is higher: 12.69% for the first, -4.044% for the second.

With `O=C(NCCCn1cccn1)NCC(c1ccco1)N1CCCC1` (centres undefined) the “Percent Effect” value was 116.5%.
